What all share (test): PBM; 200 nM protein, PBS
What all share (settings): dsDNA, one strand shown

For assay [1], the target named is HOXB4 (Homo sapiens, UniProt P17483 148-234).
For assay [2], the target named is HOXA4 (Homo sapiens, UniProt Q00056 201-287, W262R).
The target of assay [3] is HOXA2 (Homo sapiens, UniProt O43364 129-215, R185T).
In assay [4] the target is HOXA4 (Homo sapiens, UniProt Q00056 201-287, R217L).
In assay [5] the target is HOXB4 (Homo sapiens, UniProt P17483 148-234, V174I).
Assay [6] addresses HOXA2 (Homo sapiens, UniProt O43364 129-215, R185K).
For assay [7], the target named is HOXA4 (Homo sapiens, UniProt Q00056 201-287).
Assay [8] has as its target VAX1 (Homo sapiens, UniProt Q5SQQ9 86-172).
Assay [9] concerns the target VAX1 (Homo sapiens, UniProt Q5SQQ9 86-172, T142I).
In assay [10] the target is HOXA2 (Homo sapiens, UniProt O43364 129-215, Y150S).
In assay [11] the target is HOXA4 (Homo sapiens, UniProt Q00056 201-287, W262F).
The target of assay [12] is HOXA2 (Homo sapiens, UniProt O43364 129-215).
The target in assay [13] is VAX1 (Homo sapiens, UniProt Q5SQQ9 86-172, K157R).
The target of assay [14] is HESX1 (Homo sapiens, UniProt Q9UBX0 95-180, R165K).
For assay [15], the target named is HESX1 (Homo sapiens, UniProt Q9UBX0 95-180).
In assay [16] the target is HESX1 (Homo sapiens, UniProt Q9UBX0 95-180, P111T).
For assay [17], the target named is HESX1 (Homo sapiens, UniProt Q9UBX0 95-180, R109Q).
Assay [18] has as its target HESX1 (Homo sapiens, UniProt Q9UBX0 95-180, F115L).
Assay [19] deals with T1, VENTX (Homo sapiens, UniProt O95231 78-163, R121Q).
T1 sequence: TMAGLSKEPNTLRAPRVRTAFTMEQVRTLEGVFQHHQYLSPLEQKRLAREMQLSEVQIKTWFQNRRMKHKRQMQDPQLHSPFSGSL

The target in assay [20] is T2, VENTX (Homo sapiens, UniProt O95231 78-163, Y115F).
T2 sequence: T1 sequence with Y38F, Q44R

22 sequences from PMC11006913 can be followed below.

Residue numbers refer to the chain shown, from its start.

HOXA4 (Homo sapiens, UniProt Q00056 201-287, R217L), sequence (Q00056 201-287 R217L): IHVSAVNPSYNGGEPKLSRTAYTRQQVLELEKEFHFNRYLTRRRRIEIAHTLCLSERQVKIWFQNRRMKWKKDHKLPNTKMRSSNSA
HOXA4 (Homo sapiens, UniProt Q00056 201-287), sequence (Q00056 201-287): as the sequence (Q00056 201-287 R217L) above, with L17R counted along it
HESX1 (Homo sapiens, UniProt Q9UBX0 95-180), sequence (Q9UBX0 95-180): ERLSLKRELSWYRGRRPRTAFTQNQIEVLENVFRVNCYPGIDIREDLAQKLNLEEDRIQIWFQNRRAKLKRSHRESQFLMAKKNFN
VAX1 (Homo sapiens, UniProt Q5SQQ9 86-172), sequence (Q5SQQ9 86-172): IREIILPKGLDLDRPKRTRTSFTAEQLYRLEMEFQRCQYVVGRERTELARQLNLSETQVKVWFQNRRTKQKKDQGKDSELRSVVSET
HOXA4 (Homo sapiens, UniProt Q00056 201-287, W262R), sequence (Q00056 201-287 W262R): as the sequence (Q00056 201-287 R217L) above, with L17R, W62R counted along it
HESX1 (Homo sapiens, UniProt Q9UBX0 95-180, P111T), sequence (Q9UBX0 95-180 P111T): as the sequence (Q9UBX0 95-180) above, with P17T counted along it
HOXA4 (Homo sapiens, UniProt Q00056 201-287, W262F), sequence (Q00056 201-287 W262F): as the sequence (Q00056 201-287 R217L) above, with L17R, W62F counted along it
VAX1 (Homo sapiens, UniProt Q5SQQ9 86-172, K157R), sequence (Q5SQQ9 86-172 K157R): as the sequence (Q5SQQ9 86-172) above, with K72R counted along it
VAX1 (Homo sapiens, UniProt Q5SQQ9 86-172, T142I), sequence (Q5SQQ9 86-172 T142I): as the sequence (Q5SQQ9 86-172) above, with T57I counted along it
HESX1 (Homo sapiens, UniProt Q9UBX0 95-180, R109Q), sequence (Q9UBX0 95-180 R109Q): as the sequence (Q9UBX0 95-180) above, with R15Q counted along it
HOXB4 (Homo sapiens, UniProt P17483 148-234), sequence (P17483 148-234): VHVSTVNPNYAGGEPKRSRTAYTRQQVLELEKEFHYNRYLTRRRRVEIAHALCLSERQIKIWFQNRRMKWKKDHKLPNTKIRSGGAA
HOXB4 (Homo sapiens, UniProt P17483 148-234, V174I), sequence (P17483 148-234 V174I): as the sequence (P17483 148-234) above, with V27I counted along it
HESX1 (Homo sapiens, UniProt Q9UBX0 95-180, R165K), sequence (Q9UBX0 95-180 R165K): as the sequence (Q9UBX0 95-180) above, with R71K counted along it
HESX1 (Homo sapiens, UniProt Q9UBX0 95-180, F115L), sequence (Q9UBX0 95-180 F115L): as the sequence (Q9UBX0 95-180) above, with F21L counted along it
HOXA2 (Homo sapiens, UniProt O43364 129-215, R185K), sequence (O43364 129-215 R185K): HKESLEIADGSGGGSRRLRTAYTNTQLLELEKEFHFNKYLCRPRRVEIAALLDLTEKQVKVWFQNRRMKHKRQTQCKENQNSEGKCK
HOXA2 (Homo sapiens, UniProt O43364 129-215, R185T), sequence (O43364 129-215 R185T): as the sequence (O43364 129-215 R185K) above, with K57T counted along it
HOXA2 (Homo sapiens, UniProt O43364 129-215), sequence (O43364 129-215): as the sequence (O43364 129-215 R185K) above, with K57R counted along it
HOXA2 (Homo sapiens, UniProt O43364 129-215, Y150S), sequence (O43364 129-215 Y150S): as the sequence (O43364 129-215 R185K) above, with Y22S, K57R counted along it

With GATCATTA, the binding signal with HOXB4 [1] is 13.4 upbm affinity estimate (log intensity, higher = more binding, comparable within an allelic series); in the assay with HOXA4 [2], 10.5 upbm affinity estimate (log intensity, higher = more binding, comparable within an allelic series); with HOXA2 [3] it was 12.5 upbm affinity estimate (log intensity, higher = more binding, comparable within an allelic series); with HOXA4 [4], 12.4 upbm affinity estimate (log intensity, higher = more binding, comparable within an allelic series); with HOXB4 [5], 14.1 upbm affinity estimate (log intensity, higher = more binding, comparable within an allelic series); with HOXA2 [6] it was 13.3 upbm affinity estimate (log intensity, higher = more binding, comparable within an allelic series). Further, the binding signal with HOXA4 [7] was 14.1 upbm affinity estimate (log intensity, higher = more binding, comparable within an allelic series); with VAX1 [8], 13 upbm affinity estimate (log intensity, higher = more binding, comparable within an allelic series); with VAX1 [9] it was 13.1 upbm affinity estimate (log intensity, higher = more binding, comparable within an allelic series); in the assay with HOXA2 [10], 10.9 upbm affinity estimate (log intensity, higher = more binding, comparable within an allelic series); with HOXA4 [11], 11.9 upbm affinity estimate (log intensity, higher = more binding, comparable within an allelic series); with HOXA2 [12], 12.6 upbm affinity estimate (log intensity, higher = more binding, comparable within an allelic series). Besides, the binding signal with VAX1 [13] was 13 upbm affinity estimate (log intensity, higher = more binding, comparable within an allelic series).

For CAGGACCC, the binding signal was 7.14 upbm affinity estimate (log intensity, higher = more binding, comparable within an allelic series) in the assay with HOXB4 [1]; 9.96 upbm affinity estimate (log intensity, higher = more binding, comparable within an allelic series) in the assay with HOXA4 [2]; 9.81 upbm affinity estimate (log intensity, higher = more binding, comparable within an allelic series) with HOXA4 [4]; 7.15 upbm affinity estimate (log intensity, higher = more binding, comparable within an allelic series) in the assay with HOXB4 [5]; 9.67 upbm affinity estimate (log intensity, higher = more binding, comparable within an allelic series) with HOXA4 [7]; 9.89 upbm affinity estimate (log intensity, higher = more binding, comparable within an allelic series) with HOXA4 [11].

Consider ATTCATAA, for which the binding signal in the assay with HESX1 [14] was 7.97 upbm affinity estimate (log intensity, higher = more binding, comparable within an allelic series); in the assay with HESX1 [15], 8.03 upbm affinity estimate (log intensity, higher = more binding, comparable within an allelic series); with HESX1 [16], 7.62 upbm affinity estimate (log intensity, higher = more binding, comparable within an allelic series).

In the case of AACCTATT, the binding signal with HESX1 [14] is 8.08 upbm affinity estimate (log intensity, higher = more binding, comparable within an allelic series); with HESX1 [15], 8.17 upbm affinity estimate (log intensity, higher = more binding, comparable within an allelic series); with HESX1 [16], 7.48 upbm affinity estimate (log intensity, higher = more binding, comparable within an allelic series).

In the case of TATCAATA, the binding signal in the assay with HESX1 [14] is 7.76 upbm affinity estimate (log intensity, higher = more binding, comparable within an allelic series); in the assay with HESX1 [15] it was 7.98 upbm affinity estimate (log intensity, higher = more binding, comparable within an allelic series); with HESX1 [17], 7.49 upbm affinity estimate (log intensity, higher = more binding, comparable within an allelic series); in the assay with HESX1 [16], 7.63 upbm affinity estimate (log intensity, higher = more binding, comparable within an allelic series); in the assay with HESX1 [18], 7.36 upbm affinity estimate (log intensity, higher = more binding, comparable within an allelic series).

As for AATAGTGT, the binding signal with HESX1 [14] was 7.52 upbm affinity estimate (log intensity, higher = more binding, comparable within an allelic series); with HESX1 [15] it was 7.75 upbm affinity estimate (log intensity, higher = more binding, comparable within an allelic series); with HESX1 [16], 7.31 upbm affinity estimate (log intensity, higher = more binding, comparable within an allelic series).

For the sequence ATTGAACC, the binding signal with HESX1 [14] is 7.56 upbm affinity estimate (log intensity, higher = more binding, comparable within an allelic series); with HESX1 [15], 7.77 upbm affinity estimate (log intensity, higher = more binding, comparable within an allelic series); with HESX1 [16], 7.33 upbm affinity estimate (log intensity, higher = more binding, comparable within an allelic series).

Turning to CGATATTA, the binding signal in the assay with HESX1 [14] is 8.16 upbm affinity estimate (log intensity, higher = more binding, comparable within an allelic series); with HESX1 [15], 8.27 upbm affinity estimate (log intensity, higher = more binding, comparable within an allelic series); with HESX1 [16], 7.74 upbm affinity estimate (log intensity, higher = more binding, comparable within an allelic series).

As to CGAGGGTC, the binding signal with HOXB4 [1] was 7.67 upbm affinity estimate (log intensity, higher = more binding, comparable within an allelic series); with HOXB4 [5], 7.5 upbm affinity estimate (log intensity, higher = more binding, comparable within an allelic series); with VAX1 [8] it was 6.87 upbm affinity estimate (log intensity, higher = more binding, comparable within an allelic series); in the assay with VAX1 [9], 7 upbm affinity estimate (log intensity, higher = more binding, comparable within an allelic series); in the assay with VAX1 [13] it was 7.08 upbm affinity estimate (log intensity, higher = more binding, comparable within an allelic series).

Consider CATTAGAG, for which the binding signal in the assay with HESX1 [14] was 8.32 upbm affinity estimate (log intensity, higher = more binding, comparable within an allelic series); with HESX1 [15], 8.46 upbm affinity estimate (log intensity, higher = more binding, comparable within an allelic series); in the assay with HESX1 [18] it was 6.84 upbm affinity estimate (log intensity, higher = more binding, comparable within an allelic series).

Consider CCGCAAGG, for which the binding signal was 7.78 upbm affinity estimate (log intensity, higher = more binding, comparable within an allelic series) in the assay with HOXB4 [1] and 7.66 upbm affinity estimate (log intensity, higher = more binding, comparable within an allelic series) with HOXB4 [5].

For GACGCCGC, the binding signal is 7.74 upbm affinity estimate (log intensity, higher = more binding, comparable within an allelic series) with HOXB4 [1] and 7.51 upbm affinity estimate (log intensity, higher = more binding, comparable within an allelic series) with HOXB4 [5].

Regarding GCCCAGAC, the binding signal is 7.49 upbm affinity estimate (log intensity, higher = more binding, comparable within an allelic series) in the assay with HOXB4 [1] and 7.68 upbm affinity estimate (log intensity, higher = more binding, comparable within an allelic series) in the assay with HOXB4 [5].

On to TAACGATA, for which the binding signal with HESX1 [14] was 7.67 upbm affinity estimate (log intensity, higher = more binding, comparable within an allelic series); in the assay with HESX1 [15], 7.8 upbm affinity estimate (log intensity, higher = more binding, comparable within an allelic series); in the assay with HESX1 [16] it was 7.53 upbm affinity estimate (log intensity, higher = more binding, comparable within an allelic series).

Turning to CTCATTAA, the binding signal with HOXB4 [1] was 13.2 upbm affinity estimate (log intensity, higher = more binding, comparable within an allelic series); in the assay with VENTX [19] it was 12 upbm affinity estimate (log intensity, higher = more binding, comparable within an allelic series); with HOXA4 [2], 10.6 upbm affinity estimate (log intensity, higher = more binding, comparable within an allelic series); with VENTX [20], 12 upbm affinity estimate (log intensity, higher = more binding, comparable within an allelic series); with HOXA2 [3] it was 13.3 upbm affinity estimate (log intensity, higher = more binding, comparable within an allelic series); with HOXA4 [4] it was 12.5 upbm affinity estimate (log intensity, higher = more binding, comparable within an allelic series). Further, the binding signal with HOXB4 [5] is 13.9 upbm affinity estimate (log intensity, higher = more binding, comparable within an allelic series); in the assay with HOXA2 [6], 13.6 upbm affinity estimate (log intensity, higher = more binding, comparable within an allelic series); in the assay with HOXA4 [7], 14 upbm affinity estimate (log intensity, higher = more binding, comparable within an allelic series); in the assay with VAX1 [8], 13.7 upbm affinity estimate (log intensity, higher = more binding, comparable within an allelic series); with VAX1 [9], 13.5 upbm affinity estimate (log intensity, higher = more binding, comparable within an allelic series); in the assay with HOXA2 [10] it was 10.7 upbm affinity estimate (log intensity, higher = more binding, comparable within an allelic series). The binding signal with HOXA4 [11] was 12 upbm affinity estimate (log intensity, higher = more binding, comparable within an allelic series); with HOXA2 [12], 12.9 upbm affinity estimate (log intensity, higher = more binding, comparable within an allelic series); with VAX1 [13], 13.6 upbm affinity estimate (log intensity, higher = more binding, comparable within an allelic series).

Turning to TATTGCCA, the binding signal was 7.79 upbm affinity estimate (log intensity, higher = more binding, comparable within an allelic series) in the assay with HESX1 [14]; 7.9 upbm affinity estimate (log intensity, higher = more binding, comparable within an allelic series) with HESX1 [15]; 7.47 upbm affinity estimate (log intensity, higher = more binding, comparable within an allelic series) with HESX1 [16].

For CAAATGGG, the binding signal is 7.28 upbm affinity estimate (log intensity, higher = more binding, comparable within an allelic series) with HESX1 [14]; 7.38 upbm affinity estimate (log intensity, higher = more binding, comparable within an allelic series) with HESX1 [15]; 6.88 upbm affinity estimate (log intensity, higher = more binding, comparable within an allelic series) with HESX1 [17]; 6.73 upbm affinity estimate (log intensity, higher = more binding, comparable within an allelic series) with HESX1 [18].

As for GTCATAAC, the binding signal in the assay with HESX1 [14] is 7.26 upbm affinity estimate (log intensity, higher = more binding, comparable within an allelic series); with HESX1 [15] it was 7.28 upbm affinity estimate (log intensity, higher = more binding, comparable within an allelic series); with HESX1 [16] it was 7.2 upbm affinity estimate (log intensity, higher = more binding, comparable within an allelic series).

As to CCGTCGTC, the binding signal with HESX1 [14] is 6.45 upbm affinity estimate (log intensity, higher = more binding, comparable within an allelic series); with HESX1 [15] it was 6.42 upbm affinity estimate (log intensity, higher = more binding, comparable within an allelic series); with HESX1 [17], 6.4 upbm affinity estimate (log intensity, higher = more binding, comparable within an allelic series); in the assay with HESX1 [16], 6.44 upbm affinity estimate (log intensity, higher = more binding, comparable within an allelic series); with HESX1 [18] it was 6.26 upbm affinity estimate (log intensity, higher = more binding, comparable within an allelic series).

Consider GACTGGCC, for which the binding signal with HOXB4 [1] was 7.7 upbm affinity estimate (log intensity, higher = more binding, comparable within an allelic series); in the assay with HOXB4 [5] it was 7.58 upbm affinity estimate (log intensity, higher = more binding, comparable within an allelic series).

Consider AGCCTGGG, for which the binding signal was 7.59 upbm affinity estimate (log intensity, higher = more binding, comparable within an allelic series) in the assay with HOXB4 [1] and 7.58 upbm affinity estimate (log intensity, higher = more binding, comparable within an allelic series) with HOXB4 [5].

For the sequence CATTAGGG, the binding signal in the assay with HESX1 [14] is 8.41 upbm affinity estimate (log intensity, higher = more binding, comparable within an allelic series); in the assay with HESX1 [15] it was 8.4 upbm affinity estimate (log intensity, higher = more binding, comparable within an allelic series); in the assay with HESX1 [18], 6.71 upbm affinity estimate (log intensity, higher = more binding, comparable within an allelic series).
